Assay results: PubChem BioAssay AID1347076 (National Center for Advancing Translational Sciences (NCATS), 2019)
In all, about 400,000 compounds went through this assay and about 13,000 (3.2%) were called active. Not shown: some 18% with an inconclusive outcome. The sample as a whole holds a higher share of actives than the screen did. A number with no mark means an inactive call. The call rests on the fitted dose curve; in most records, active means well fitted cell-killing curve with a large enough effect; inconclusive means small, poorly fitted or top-dose-only effect, or effect the other way; inactive means flat fitted curve, though single readings scatter.

Experiment: qHTS assay for MDR1-selective chemotherapeutics: Primary screen using the drug-selected MDR subline cells KB-V1; further: nearly all actives have a fitted effect of over 60% in size
Details: KB-V1 MDR cells viability, CellTiter-Glo, 72 h; series mostly up to 46.1 µM; activity change, negative = cytotoxicity: at the top concentration
Procedure, shortened: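 Following 72 h at 37 degrees C with compound, KB-V1 cell viability was read by CellTiter-Glo luminescence, medium being phenol-red-free DMEM plus 10% FBS; concentration-response parameters came from normalized, curve-fitted qHTS data.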
On the % scale 0 is the no-effect control and ±100 the full control effect; potency means the concentration at half of the fitted maximal effect.

**Q.** Which “activity change, negative = cytotoxicity” value does the source give for `COC(=O)N(C)C[C@@H]1OCc2cnnn2CCCC(=O)N([C@@H](C)CO)C[C@@H]1C` here?
**A.** 0.072%

**Q.** For `CC(=O)Nc1c(-c2ccc(C)cc2)nc2ccc(Cl)cn12`, which “activity change, negative = cytotoxicity” value is on record?
**A.** -4.17%

**Q.** With `COCCn1c(SCC(=O)c2cc(C)ccc2C)nc2cc(C(=O)NC3CCCC3)ccc2c1=O` as the molecule, how does the “activity change, negative = cytotoxicity” value read?
**A.** -7.24%

**Q.** For `CCc1ccc(OCCCn2c(CCCNC(=O)C3CCCCC3)nc3ccccc32)cc1`, which “activity change, negative = cytotoxicity” value is on record?
**A.** -0.972%

**Q.** Which “activity change, negative = cytotoxicity” value does the source give for `Cc1ccc(C(=O)Nc2ccc(OCc3cc(=O)n4c5c(sc4n3)CCCC5)cc2)cc1` here?
**A.** -2.43%

**Q.** With `O=C(COC(=O)CCc1c[nH]c2ccccc12)Nc1cccc(Cl)c1` as the molecule, how does the “activity change, negative = cytotoxicity” value read?
**A.** 19.9%

**Q.** For `O=c1c2c(nc3n1CCCCC3)sc1c(O)cccc12`, which “activity change, negative = cytotoxicity” value is on record?
**A.** -5.57%

**Q.** Which “activity change, negative = cytotoxicity” value does the source give for `CN1CCN(C(CNC(=O)c2ccccc2F)c2ccc3c(c2)OCO3)CC1` (stereo not drawn) here?
**A.** -3.27%

**Q.** With `CN(Cc1ccccc1)C(=O)c1cn(C)c2ccc(S(=O)(=O)N3CCCCC3)cc2c1=O` as the molecule, how does the “activity change, negative = cytotoxicity” value read?
**A.** 17.2%

**Q.** With `CC(C)(C)N1C(=O)c2c(C(=O)OCc3ccccc3)[nH]c(-c3ccccc3)c2C1=O` as the molecule, how does the “activity change, negative = cytotoxicity” value read?
**A.** 0.678%

**Q.** For `COc1ccc(S(=O)(=O)N2CCOCC2)cc1NC(=O)CC1CC2CCC1C2` (stereo not drawn), which “activity change, negative = cytotoxicity” value is on record?
**A.** -15.9%

**Q.** Which Potency does the source give for `COc1ccc(C(=O)Nc2ncc3c(n2)-c2ccccc2CC3)cc1` here?
**A.** 13 µM (active)

**Q.** With `CC(NC(=O)c1cccc2ccccc12)c1ccc2c(c1)CCCC2` (stereo not drawn) as the molecule, how does the Potency read?
**A.** 20.6 µM (active)

**Q.** With `COc1cc(-c2c(-c3ccc4c(c3)OCO4)noc2C)ccc1F` as the molecule, how does the Potency read?
**A.** 5.8 µM (active)

**Q.** For `Cc1cccc(-n2ccnc2SCC(=O)Nc2cc(C(F)(F)F)ccc2Cl)c1`, which “activity change, negative = cytotoxicity” value is on record?
**A.** -2.14%

**Q.** For `O=C(Nc1ccccc1F)c1ccc(Cn2cc(Br)cn2)cc1`, which “activity change, negative = cytotoxicity” value is on record?
**A.** 0.173%

**Q.** With `COc1cccc(NCCC(=O)c2cccc([N+](=O)[O-])c2)c1` as the molecule, how does the “activity change, negative = cytotoxicity” value read?
**A.** 0%

**Q.** For `COc1ccc(NC(=O)CNC(=O)Cc2ccccc2)cc1OC`, which “activity change, negative = cytotoxicity” value is on record?
**A.** 0%

**Q.** For `CC(C)(C)c1ccc(C(=O)C[n+]2cccc3cc(Cl)ccc32)cc1`, which “activity change, negative = cytotoxicity” value is on record?
**A.** 14.4%

**Q.** For `CCc1ccccc1NC(=O)/C(=C/c1ccccc1)c1ccccc1`, which “activity change, negative = cytotoxicity” value is on record?
**A.** -26.7%

**Q.** Which “activity change, negative = cytotoxicity” value does the source give for `COC(=O)C[C@H]1C[C@@H]2c3cc(NC(=O)Nc4ccccc4)ccc3O[C@@H]2[C@@H](CO)O1` here?
**A.** 12.4%

**Q.** For `Cc1c(NC(=O)c2cc(=O)c3ccccc3o2)c(=O)n(-c2ccccc2)n1C`, which “activity change, negative = cytotoxicity” value is on record?
**A.** 0%

**Q.** For `Cn1c(=O)c2cc(NC(=O)NCCc3cccs3)ccc2n1Cc1cccc(C(F)(F)F)c1`, which “activity change, negative = cytotoxicity” value is on record?
**A.** 2.61%

**Q.** For `CCN1C(=O)c2ccccc2S(=O)c2ccc(C(=O)NCc3ccc(F)cc3)cc21` (stereo not drawn), which “activity change, negative = cytotoxicity” value is on record?
**A.** -21.4%

**Q.** Which “activity change, negative = cytotoxicity” value does the source give for `CC(C)c1ccc(S(=O)(=O)NC2CCCC2)cc1` here?
**A.** -29.7%

**Q.** For `Cc1cc(C(=O)N2CCCC2(C)C(=O)O)c(C)o1` (stereo not drawn), which “activity change, negative = cytotoxicity” value is on record?
**A.** 2.01%

**Q.** With `COC(=O)c1cc(Oc2ccc(S(=O)(=O)N3CCOCC3)cc2[N+](=O)[O-])cc(C(=O)OC)c1` as the molecule, how does the “activity change, negative = cytotoxicity” value read?
**A.** 1.19%

**Q.** With `COc1ccc(C(C(=O)NC2CCCCC2)N(C(=O)CCl)c2ccccc2Cl)cc1` (stereo not drawn) as the molecule, how does the “activity change, negative = cytotoxicity” value read?
**A.** 0%

**Q.** With `CCC(=O)N1Cc2cc(C(=O)NCc3cccc(F)c3)nc(-c3cccc(C4=CCCC4)c3)c2[C@H]1CCO` as the molecule, how does the “activity change, negative = cytotoxicity” value read?
**A.** 5.37%

**Q.** With `Cc1c(NC(=O)COC(=O)/C=C/c2cccc(F)c2)c(=O)n(-c2ccccc2)n1C` as the molecule, how does the “activity change, negative = cytotoxicity” value read?
**A.** 6.17%

**Q.** With `COc1cc(C(=O)NCc2nnc(SCC(=O)c3ccc(Cl)cc3)o2)cc(OC)c1OC` as the molecule, how does the “activity change, negative = cytotoxicity” value read?
**A.** -4.15%

**Q.** With `CC(=O)N1CCCc2cc(S(=O)(=O)N3CCCC(C(=O)N4CCN(c5cccc(Cl)c5)CC4)C3)ccc21` (stereo not drawn) as the molecule, how does the Potency read?
**A.** 16.4 µM (active)

**Q.** Which “activity change, negative = cytotoxicity” value does the source give for `O=C1NC(O)CCN1C1CC(O)C(CO)O1` (stereo not drawn) here?
**A.** 3.08%

**Q.** With `N=c1c2c(-c3ccccc3)c(-c3ccccc3)oc2ncn1Cc1ccco1` as the molecule, how does the Potency read?
**A.** 16.4 µM (active)

**Q.** Which “activity change, negative = cytotoxicity” value does the source give for `COCCNCCOCCOc1cccc(OC)c1` here?
**A.** 7.45%

**Q.** With `O=C1c2ccccc2C(c2nc3ccccc3[nH]2)N1c1ccccc1` (stereo not drawn) as the molecule, how does the “activity change, negative = cytotoxicity” value read?
**A.** 15.6%

**Q.** With `CCN(CC)C(=O)CN(c1cccc(OC)c1)S(=O)(=O)c1ccc(C)cc1` as the molecule, how does the “activity change, negative = cytotoxicity” value read?
**A.** -18.1%

**Q.** For `O=C(O)c1ccccc1Cc1ccc(F)c2ccccc12`, which “activity change, negative = cytotoxicity” value is on record?
**A.** 10.8%

**Q.** With `CN1c2ccc(C=O)c3c(C=O)ccc(c23)N(C)C1(C)C` as the molecule, how does the Potency read?
**A.** 18.4 µM (active)

**Q.** Which “activity change, negative = cytotoxicity” value does the source give for `OC(c1ccccc1)c1nc(/C=C/c2ccc(C(F)(F)F)cc2)cs1` (stereo not drawn) here?
**A.** 20.1%

**Q.** Which “activity change, negative = cytotoxicity” value does the source give for `Cc1ccc(Cc2c(-c3ccco3)nc3ccc(Cl)cn23)cc1` here?
**A.** -9.86%

**Q.** For `CCOc1cc(N2CCOCC2)c(OCC)cc1NC(=O)COc1cccc(Cl)c1`, which “activity change, negative = cytotoxicity” value is on record?
**A.** -16.4%

**Q.** For `Clc1ccccc1Nc1nc(NCc2cccs2)nc2ccsc12`, which “activity change, negative = cytotoxicity” value is on record?
**A.** -0.485%

**Q.** Which Potency does the source give for `CN(C)c1cccc(C(=O)Nc2nc3ccc(S(=O)(=O)NC(C)(C)C)cc3s2)c1` here?
**A.** 20.6 µM (active)

**Q.** Which “activity change, negative = cytotoxicity” value does the source give for `CCCCCCCCN1C(=O)[C@H](CC(=O)NCC23CC4CC(CC(C4)C2)C3)C[C@@]2(C(=O)OC)CCCCC=C12` here?
**A.** -1.91%

**Q.** Which “activity change, negative = cytotoxicity” value does the source give for `CC1CCCCN1S(=O)(=O)c1ccc(F)c(C(=O)Nc2ccccc2C(F)(F)F)c1` (stereo not drawn) here?
**A.** -13.5%

**Q.** For `Cc1[nH]c2ccccc2c1C(=O)C(=O)N(C)c1ccccc1`, which “activity change, negative = cytotoxicity” value is on record?
**A.** 10.4%

**Q.** Which “activity change, negative = cytotoxicity” value does the source give for `COc1cc(CCN=Cc2ccccc2O)c([N+](=O)[O-])cc1OC` here?
**A.** -0.961%

**Q.** Which Potency does the source give for `CC[C@]1(O)C[C@@H]2CN(CCc3c([nH]c4ccccc34)[C@@](C(=O)OC)(c3cc4c(cc3OC)N(C)[C@H]3[C@@](O)(C(=O)OC)[C@H](OC(C)=O)[C@]5(CC)C=CCN6CC[C@]43[C@@H]65)C2)C1` here?
**A.** 5.17 µM (active)

**Q.** With `COc1ccc(Nc2ncnc3ccc(Br)cc23)c(OC)c1` as the molecule, how does the “activity change, negative = cytotoxicity” value read?
**A.** 0.531%

**Q.** Which “activity change, negative = cytotoxicity” value does the source give for `COc1ncnc2c1ncn2CCCNCCN1CCOCC1` here?
**A.** 70.3%

**Q.** With `CCc1ccccc1NC(=O)c1ccc2nc(CCc3ccccc3)oc2c1` as the molecule, how does the “activity change, negative = cytotoxicity” value read?
**A.** 11%

**Q.** With `CN1OC[C@@H]2CN(C(=O)c3cccc4ccccc34)[C@H](c3ccc(N4CCCCC4)cc3)C[C@@H]21` as the molecule, how does the “activity change, negative = cytotoxicity” value read?
**A.** 22.9%

**Q.** Which “activity change, negative = cytotoxicity” value does the source give for `O=C(CNC(=O)c1ccc(Br)o1)Nc1ccccc1` here?
**A.** 16%

**Q.** For `COc1ccc(-c2noc(CSc3nc4ccc(C)cc4[nH]3)n2)cc1`, which Potency is on record?
**A.** inactive

**Q.** For `O=C(C[C@H]1CC[C@H]2[C@@H](COC[C@H](O)CN2C(=O)c2ccccn2)O1)N1CCN(c2ccccc2)CC1`, which “activity change, negative = cytotoxicity” value is on record?
**A.** -1.19%

**Q.** Which Potency does the source give for `Cc1[nH]c2ccccc2c1C(=O)C(C)Sc1nnc(C2CC2)o1` (stereo not drawn) here?
**A.** 7.31 µM (active)

**Q.** With `COc1ccc(-c2cc(NC=O)c3ncc(-c4ccccc4)n3c2)cc1OC` as the molecule, how does the Potency read?
**A.** 18.4 µM (active)

**Q.** Which “activity change, negative = cytotoxicity” value does the source give for `CN(C)S(=O)(=O)c1cccc(NC(=O)COC(=O)/C=C/c2cccs2)c1` here?
**A.** 15.2%

**Q.** For `CCN(CC)Cc1nc2sc(C)c(C)c2c(=O)[nH]1`, which “activity change, negative = cytotoxicity” value is on record?
**A.** 0%

**Q.** With `COc1cccc(C(=O)Nc2ccc3nc4n(c(=O)c3c2)CCCCC4)c1` as the molecule, how does the “activity change, negative = cytotoxicity” value read?
**A.** -4.99%

**Q.** For `CN(C)c1ccnc2sc3c(=O)n(Cc4ccccc4)cnc3c12`, which Potency is on record?
**A.** 8.2 µM (active)

**Q.** With `Cc1ccccc1NC(=O)Cc1nc(COC(=O)C(C)(C)Oc2ccc(Cl)cc2)cs1` as the molecule, how does the “activity change, negative = cytotoxicity” value read?
**A.** 9.47%
